Test results taken from PubChem BioAssay (Tox21).
“And” between values parts separate entries of the source, which are not always exact repeats. Equal entries are not always repeated. A number with no mark means an inactive call. Inconclusive results are not listed. Where a call stands in place of a potency, no number is given. The source made the active and inactive calls. The call rests on the fitted dose curve; in most records, active means well fitted curve in the direction sought with a large enough effect in the repeat runs; inconclusive means weak or mixed curves; inactive means no such curve, though single readings can be large; an effect the other way counts as inactive or inconclusive.

Legend:
[1] = Caspase-3/7 induction in CHO-K1 cells by small molecules, qHTS cell viability counter screen (AID 1346979); further: nearly all actives have a fitted effect of over 35% in size; further: potency means the concentration at half of the fitted maximal effect
Procedure, shortened: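 Multiplexed with Caspase-Glo 3/7 in CHO-K1 cells, this counter screen added CellTiter-Fluor after 16hr of compound exposure and recorded fluorescence 1hr later.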

[2] = Caspase-3/7 induction in CHO-K1 cells by small molecules, qHTS assay (AID 1346980); further: nearly all actives have a fitted effect of over 15% in size; further: potency means the concentration at half of the fitted maximal effect
Procedure, shortened: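 Wild-type CHO-K1 cells exposed to compounds for 17hr at 37 C, 5% CO2. Caspase-3/7 activity then measured by Caspase-Glo 3/7 luminescence after 30min at room temperature.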

[3] = Caspase-3/7 induction in HepG2 cells by small molecules, qHTS cell viability counter screen (AID 1346981); further: nearly all actives have a fitted effect of over 30% in size; further: potency means the concentration at half of the fitted maximal effect; on activity change, negative = cytotoxicity: series mostly up to about 92 µM
Procedure, shortened: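 Treatment of HepG2 cells with DMSO-delivered compounds ran 16 hr at 37 C following a 5-hr pre-incubation of 2,000 cells/well. CellTiter-Fluor fluorescence, read after 1 hr, served as the viability measure in a qHTS format.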

[4] = target: Cytochrome P450 2D6 (Homo sapiens) (UniProt P10635); assay: Cytochrome P450 Family 2 Subfamily D Member 6 (CYP2D6) small molecule antagonists: luciferase reporter qHTS assay (AID 1671196); further: nearly all actives have a fitted effect of over 50% in size; further: potency means the concentration at half of the fitted maximal effect
Procedure, shortened: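 Chemicals tested for interference with CYP2D6 activity; proluciferin substrate, NADPH regeneration, 1 h at room temperature, luminescent detection.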

[5] = target: Cytochrome P450 2C19 (Homo sapiens) (UniProt P33261); assay: Cytochrome P450 Family 2 Subfamily C Member 19 (CYP2C19) small molecule antagonists: luciferase reporter qHTS assay (AID 1671197); further: nearly all actives have a fitted effect of over 65% in size; further: potency means the concentration at half of the fitted maximal effect
Procedure, shortened: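 CYP2C19 P450-Glo, 1536-well qHTS. Cpd + enzyme/proluciferin substrate 10 min RT; + NADPH regen, 37C 1 h; stop with luciferin detection reagent, 20 min RT, luminescence (RLU). Pos ctrl ketoconazole.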

[6] = target: Cytochrome P450 2C9 (Homo sapiens) (UniProt P11712); assay: Cytochrome P450 Family 2 Subfamily C Member 9 (CYP2C9) small molecule antagonists: luciferase reporter qHTS assay (AID 1671198); further: nearly all actives have a fitted effect of over 50% in size; further: potency means the concentration at half of the fitted maximal effect
Procedure, shortened: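 P450-Glo proluciferin substrate with CYP2C9 enzyme; 10 min RT preincubation, then NADPH regeneration 1 h at 37C; luciferin detection reagent 20 min RT, luminescence in relative luminescence units.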

[7] = target: Nuclear receptor subfamily 1 group I member 2 (Homo sapiens) (UniProt O75469); assay: Human pregnane X receptor (PXR) small molecule agonists, qHTS assay (AID 1346982); further: nearly all actives have a fitted effect of over 35% in size; further: potency means the concentration at half of the fitted maximal effect
Procedure, shortened: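 Stable HepG2 line reporting PXR-mediated CYP3A4 expression via luciferase. Treatment: 24 hr with compounds in DMSO at 37 C. Detection: ONE-Glo luminescence.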

[8] = target: Nuclear receptor subfamily 1 group I member 2 (Homo sapiens) (UniProt O75469); assay: CYP3A4 induction through human pregnane X receptor (PXR) by small molecules, qHTS assay (AID 1346984); further: nearly all actives have a fitted effect of over 40% in size
Procedure, shortened: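 After 24 h at 37C with compound, DPX-2 cells (HepG2, co-transfected PXR response element and CYP3A4 promoter-luciferase) got 3uM final P450-Glo Luciferin-IPA for 3 h; One-Glo luminescence followed.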

[9] = target: Nuclear receptor subfamily 1 group I member 2 (Homo sapiens) (UniProt O75469); assay: Human pregnane X receptor (PXR) activation by small molecules, qHTS assay (AID 1346985); further: nearly all actives have a fitted effect of over 40% in size; further: potency means the concentration at half of the fitted maximal effect
Procedure, shortened: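 DPX-2 cells (HepG2 co-transfected with a PXR response element and a CYP3A4-promoter luciferase construct) were seeded at 2,000 per well, rested 5 hr at 37C, then exposed to DMSO-dissolved compounds for 24 hr. Activation was read as luciferase luminescence.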

[10] = target: Nuclear receptor subfamily 1 group I member 2 (Rattus norvegicus) (UniProt Q9R1A7); assay: Rat pregnane X receptor (rPXR) activation by small molecules, qHTS assay (AID 1346983); conditions: rPXR luciferase reporter cells, One-Glo luminescence, 24 h; active compounds read high; further: nearly all actives have a fitted effect of over 20% in size
Procedure, shortened: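 Cell-based rPXR activation assay: rPXR cells, 2,000 per well, rested 5hr at 37 C, then exposed to compounds in DMSO for 24 hr at 37 C. Luciferase activity read by One-Glo luminescence after 30 min at room temperature.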

Chain of Nuclear receptor subfamily 1 group I member 2 (Rattus norvegicus) (Q9R1A7 whole entry, looked up): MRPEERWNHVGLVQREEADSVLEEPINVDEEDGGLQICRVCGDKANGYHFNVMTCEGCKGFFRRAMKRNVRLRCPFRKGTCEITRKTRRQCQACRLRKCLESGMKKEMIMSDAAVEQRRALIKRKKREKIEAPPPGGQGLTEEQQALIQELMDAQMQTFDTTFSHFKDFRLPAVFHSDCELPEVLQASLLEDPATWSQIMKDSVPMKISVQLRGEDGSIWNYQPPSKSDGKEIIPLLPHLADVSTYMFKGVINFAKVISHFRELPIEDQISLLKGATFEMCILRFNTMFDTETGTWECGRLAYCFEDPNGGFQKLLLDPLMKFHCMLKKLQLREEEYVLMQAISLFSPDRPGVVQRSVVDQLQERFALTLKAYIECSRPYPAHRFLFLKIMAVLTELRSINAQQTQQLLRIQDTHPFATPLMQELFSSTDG
Chain of Cytochrome P450 2C19 (Homo sapiens) (P33261 whole entry, looked up): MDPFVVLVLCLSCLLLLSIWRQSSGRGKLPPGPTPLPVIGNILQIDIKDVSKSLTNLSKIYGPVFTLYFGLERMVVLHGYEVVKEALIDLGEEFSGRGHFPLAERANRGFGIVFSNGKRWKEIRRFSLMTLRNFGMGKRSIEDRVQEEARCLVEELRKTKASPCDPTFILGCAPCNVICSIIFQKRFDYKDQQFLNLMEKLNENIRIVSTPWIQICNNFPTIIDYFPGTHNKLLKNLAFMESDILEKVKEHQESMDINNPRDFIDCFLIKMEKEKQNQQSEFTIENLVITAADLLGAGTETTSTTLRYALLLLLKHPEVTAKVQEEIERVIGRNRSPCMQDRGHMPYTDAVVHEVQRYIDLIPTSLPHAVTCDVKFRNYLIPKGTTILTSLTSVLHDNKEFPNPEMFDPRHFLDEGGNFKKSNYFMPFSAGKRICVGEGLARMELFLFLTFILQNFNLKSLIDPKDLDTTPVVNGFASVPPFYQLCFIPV
Chain of Cytochrome P450 2C9 (Homo sapiens) (P11712 whole entry, looked up): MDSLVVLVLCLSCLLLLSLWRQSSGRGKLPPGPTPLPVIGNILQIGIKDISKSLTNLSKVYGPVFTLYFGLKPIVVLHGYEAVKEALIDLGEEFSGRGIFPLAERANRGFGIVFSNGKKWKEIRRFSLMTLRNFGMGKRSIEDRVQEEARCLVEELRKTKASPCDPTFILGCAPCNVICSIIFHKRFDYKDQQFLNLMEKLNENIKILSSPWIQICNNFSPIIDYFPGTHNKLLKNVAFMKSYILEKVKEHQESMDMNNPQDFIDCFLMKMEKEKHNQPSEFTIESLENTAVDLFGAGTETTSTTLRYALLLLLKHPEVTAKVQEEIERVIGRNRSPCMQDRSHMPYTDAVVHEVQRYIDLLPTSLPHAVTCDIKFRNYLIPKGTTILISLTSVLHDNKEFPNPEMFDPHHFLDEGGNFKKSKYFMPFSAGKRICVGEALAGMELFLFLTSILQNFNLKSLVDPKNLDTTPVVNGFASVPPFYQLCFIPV
Chain of Nuclear receptor subfamily 1 group I member 2 (Homo sapiens) (O75469 whole entry, looked up): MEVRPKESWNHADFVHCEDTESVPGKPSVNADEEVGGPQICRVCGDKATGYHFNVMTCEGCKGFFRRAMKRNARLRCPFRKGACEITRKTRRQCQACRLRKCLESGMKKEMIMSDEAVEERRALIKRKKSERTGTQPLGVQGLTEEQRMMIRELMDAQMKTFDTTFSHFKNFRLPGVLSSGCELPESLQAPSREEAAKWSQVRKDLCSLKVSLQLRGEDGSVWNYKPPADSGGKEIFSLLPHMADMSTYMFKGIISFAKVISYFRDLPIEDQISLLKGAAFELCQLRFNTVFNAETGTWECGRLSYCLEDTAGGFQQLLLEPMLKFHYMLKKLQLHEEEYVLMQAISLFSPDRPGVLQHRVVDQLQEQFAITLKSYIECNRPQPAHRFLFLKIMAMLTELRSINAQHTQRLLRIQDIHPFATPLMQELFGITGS
Chain of Cytochrome P450 2D6 (Homo sapiens) (P10635 whole entry, looked up): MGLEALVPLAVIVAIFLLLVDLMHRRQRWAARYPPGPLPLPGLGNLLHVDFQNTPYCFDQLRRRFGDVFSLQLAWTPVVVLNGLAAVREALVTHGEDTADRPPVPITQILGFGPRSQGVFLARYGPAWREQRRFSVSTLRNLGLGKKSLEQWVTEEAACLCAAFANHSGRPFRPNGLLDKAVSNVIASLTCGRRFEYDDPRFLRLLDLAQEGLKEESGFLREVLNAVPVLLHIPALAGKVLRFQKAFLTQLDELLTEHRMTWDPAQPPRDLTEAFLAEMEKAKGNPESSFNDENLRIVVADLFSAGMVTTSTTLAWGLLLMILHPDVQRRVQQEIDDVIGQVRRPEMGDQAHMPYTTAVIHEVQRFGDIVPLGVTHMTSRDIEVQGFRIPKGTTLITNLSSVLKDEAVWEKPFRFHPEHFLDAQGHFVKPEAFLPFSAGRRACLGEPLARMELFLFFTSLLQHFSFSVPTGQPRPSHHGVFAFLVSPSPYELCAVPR

## CC1=Nc2ccccc2C1(C)C
[1]
  Potency: inactive
[2]
  Potency: inactive
[3]
  Potency: inactive
[4]
  Potency: 71.1 µM (active)
[5]
  Potency: 63.4 µM (active)
[6]
  Potency: 40 µM (active)

## COC(=O)C1=C(C)NC(C)=C(C(=O)OCCN2CCN(C(c3ccccc3)c3ccccc3)CC2)C1c1cccc([N+](=O)[O-])c1 (stereo not drawn)
[1]
  Potency: 21.1 µM (active)
[2]
  Potency: inactive
[7]
  Potency: inactive
[8]
  Potency: inactive
[9]
  Potency: inactive
[4]
  Potency: 2.75 µM (active)
[5]
  Potency: 2.45 µM (active)
[6]
  Potency: 0.692 µM (active)

## ClCCl
[1]
  Potency: inactive
[2]
  Potency: inactive
[3]
  Potency: inactive
[7]
  Potency: inactive
[6]
  Potency: inactive

## O=C1CCc2ccc(OCCCCN3CCN(c4cccc(Cl)c4Cl)CC3)cc2N1
[1]
  Potency: 21.1 µM (active)
[2]
  Potency: inactive
[3]
  Potency: 23.7 µM (active)
[10]
  max activation: -4.05%

## CN1CCN2c3ccccc3Cc3ccccc3C2C1 (stereo not drawn)
[1]
  Potency: inactive
[2]
  Potency: inactive
[3]
  Potency: inactive
[5]
  Potency: inactive
[6]
  Potency: inactive

## Cc1ccc(O)c(O)c1
[1]
  Potency: 52.9 µM (active)
[2]
  Potency: inactive
[7]
  Potency: 59.4 µM (active)
[5]
  Potency: inactive
[6]
  Potency: inactive

## CCCCNS(=O)(=O)c1ccc(C)cc1
[1]
  Potency: inactive
[2]
  Potency: inactive
[3]
  Potency: inactive
[5]
  Potency: 5.64 µM (active)
[6]
  Potency: 22.4 µM (active)

## CCCC(=O)OCOC(=O)C1=C(C)NC(C)=C(C(=O)OC)C1c1cccc(Cl)c1Cl (stereo not drawn)
[1]
  Potency: inactive
[2]
  Potency: inactive
[3]
  Potency: inactive
[4]
  Potency: inactive
[5]
  Potency: 1.74 µM (active)
[6]
  Potency: 2.19 µM (active)

## CC(=O)CC(=O)Nc1ccc(S(=O)(=O)O)cc1
[1]
  Potency: inactive
[2]
  Potency: inactive
[3]
  Potency: inactive
[5]
  Potency: inactive
[6]
  Potency: inactive

## Clc1nnc(Cl)c2ccccc12
[1]
  Potency: inactive
[2]
  Potency: inactive
[3]
  Potency: inactive
[5]
  Potency: inactive
[6]
  Potency: inactive

## NC(=S)NC(N)=S
[1]
  Potency: inactive
[2]
  Potency: inactive
[3]
  Potency: inactive
[5]
  Potency: 20 µM (active)
[6]
  Potency: 7.96 µM (active)

## CCN1C(=O)c2ccccc2C1Nc1ccc(OCCN2CCCCC2)cc1 (stereo not drawn)
[1]
  Potency: inactive
[2]
  Potency: inactive
[3]
  Potency: inactive
[7]
  Potency: 1.68 µM (active)
[6]
  Potency: inactive

## O=C(Oc1ccccc1)Oc1ccccc1
[1]
  Potency: inactive
[2]
  Potency: inactive
[3]
  Potency: inactive
[4]
  Potency: inactive
[5]
  Potency: 79.3 µM (active)

## O=C(O)CN(CCN(CC(=O)O)CC(=O)O)CC(=O)O
[1]
  activity change, negative = cytotoxicity: 5.31% [at 3.27 µM]
[2]
  caspase-3/7 activation: -0.0599% [at 3.27 µM]
[3]
  activity change, negative = cytotoxicity: -2.26% [at 3.27 µM]
[10]
  max activation: -0.541%

## CC(C)=CCNc1ncnc2c1ncn2[C@@H]1O[C@H](CO)[C@@H](O)[C@H]1O
[1]
  Potency: 11.9 µM (active)
[2]
  Potency: inactive
[7]
  Potency: 9.44 µM (active)
[5]
  Potency: inactive
[6]
  Potency: inactive

## C/C=C/C=C/COC(=O)C(C)C
[1]
  Potency: 54.5 µM (active)
[2]
  Potency: inactive
[7]
  Potency: 43.3 µM (active)
[5]
  Potency: 79.6 µM (active)
[6]
  Potency: 63.3 µM (active)

## CC(=O)[C@H]1CC[C@H]2[C@@H]3CCC4=CC(=O)CC[C@]4(C)[C@H]3CC[C@]12C
[1]
  Potency: 54.2 µM (active) and 48.6 µM (active)
[2]
  Potency: inactive
[3]
  Potency: inactive
[4]
  Potency: 15.8 µM (active) and 39.9 µM (active)
[5]
  Potency: 3.54 µM (active) and 3.99 µM (active)
[6]
  Potency: 22.3 µM (active) and 25.2 µM (active)

## COc1ccc2c(c1)c(CC(=O)OC/C=C(\C)CC/C=C(\C)CCC=C(C)C)c(C)n2C(=O)c1ccc(Cl)cc1
[1]
  Potency: inactive
[2]
  Potency: inactive
[3]
  Potency: inactive
[5]
  Potency: 15.5 µM (active)
[6]
  Potency: 17.4 µM (active)

## COc1cccc2c1C(=O)c1c(O)c3c(c(O)c1C2=O)C[C@@](O)(C(C)=O)C[C@@H]3O[C@H]1C[C@H](N)[C@H](O)[C@H](C)O1
[1]
  Potency: 21.8 µM (active) and 9.44 µM (active)
[2]
  Potency: 4.89 µM (active) and 6.68 µM (active)
[3]
  Potency: 30.8 µM (active) and 4.22 µM (active)
[10]
  max activation: -7.89%

## CC(N=C(NC#N)Nc1ccncc1)C(C)(C)C (stereo not drawn)
[1]
  Potency: inactive
[2]
  Potency: inactive
[3]
  Potency: inactive
[10]
  max activation: -8.82%
[5]
  Potency: 1.55 µM (active)
[6]
  Potency: 13.8 µM (active)

## Cc1cc(C(C)(C)C)c(O)c(C)c1Cn1c(=O)n(Cc2c(C)cc(C(C)(C)C)c(O)c2C)c(=O)n(Cc2c(C)cc(C(C)(C)C)c(O)c2C)c1=O
[1]
  Potency: 27.3 µM (active)
[2]
  Potency: inactive
[3]
  Potency: inactive
[5]
  Potency: 6.33 µM (active)

## COc1ccc(-c2coc3cc(O)ccc3c2=O)cc1
[1]
  Potency: inactive
[2]
  Potency: inactive
[3]
  Potency: inactive
[7]
  Potency: 1.37 µM (active)
[6]
  Potency: 0.252 µM (active)

## O=S(=O)(O)c1ccc(N=Nc2c(O)ccc3ccccc23)cc1
[1]
  Potency: 30.6 µM (active)
[2]
  Potency: inactive
[3]
  Potency: 30.6 µM (active)
[4]
  Potency: 35.6 µM (active)
[5]
  Potency: 11.2 µM (active)
[6]
  Potency: 31.7 µM (active)

## COc1c(C)c2c(c(O)c1C/C=C(\C)CCC(=O)OCCN1CCOCC1)C(=O)OC2
[1]
  Potency: 0.841 µM (active)
[2]
  Potency: inactive
[3]
  Potency: inactive
[10]
  max activation: -3.72%
[8]
  Potency: inactive
[9]
  Potency: inactive
[4]
  Potency: inactive
[5]
  Potency: inactive
[6]
  Potency: 13.8 µM (active)

## O=[N+]([O-])c1ccc(O)cc1C(F)(F)F
[1]
  Potency: 24.3 µM (active)
[2]
  Potency: inactive
[3]
  Potency: 43.3 µM (active)
[5]
  Potency: inactive
[6]
  Potency: 22.4 µM (active)

## CCOC(=O)Cn1cccc1-c1nc(-c2ccc(OC)cc2)c(-c2ccc(OC)cc2)s1
[1]
  Potency: inactive
[2]
  Potency: inactive
[5]
  Potency: 3.89 µM (active)
[6]
  Potency: 3.89 µM (active)

## CC1(C)[C@@H](O)CC[C@]2(C)[C@H]3C(=O)C=C4[C@@H]5C[C@@](C)(C(=O)O)CC[C@]5(C)CC[C@@]4(C)[C@]3(C)CC[C@@H]12
[2]
  Potency: inactive
[7]
  Potency: inactive
[10]
  max activation: 1.62%
[8]
  Potency: inactive
[9]
  Potency: inactive
[4]
  Potency: inactive
[5]
  Potency: inactive
[6]
  Potency: inactive

## O=C1CCc2cc(OCCCCc3nnnn3C3CCCCC3)ccc2N1
[2]
  Potency: inactive
[3]
  Potency: inactive
[7]
  Potency: 13.3 µM (active)
[4]
  Potency: inactive
[5]
  Potency: inactive
[6]
  Potency: 12.3 µM (active)

## CCOC(=O)c1ccc(C2CCC(NC[C@H](O)COc3ccc(O)c(NS(C)(=O)=O)c3)CC2)cc1 (stereo partly drawn)
[2]
  Potency: inactive
[7]
  Potency: inactive
[4]
  Potency: 58.4 µM (active)
[5]
  Potency: 32.8 µM (active)
[6]
  Potency: 5.84 µM (active)

## CN1CCCCC1CCN1c2ccccc2Sc2ccc(S(C)=O)cc21 (stereo not drawn)
[2]
  Potency: inactive
[7]
  Potency: 4.73 µM (active)
[10]
  max activation: -2.96% and -0.765%
[8]
  Potency: inactive
[9]
  Potency: 15.8 µM (active)
[5]
  Potency: inactive
[6]
  Potency: inactive

## c1ccc(SSc2ccccc2)cc1
[2]
  Potency: inactive
[3]
  Potency: inactive
[7]
  Potency: 27.5 µM (active)
[5]
  Potency: 22.6 µM (active)
[6]
  Potency: 31.9 µM (active)
